Biological target: COP9 signalosome complex subunit 4 (UniProt Q9BT78)
Assay: cross-link between two proteins; cross-linking mass spectrometry

E3 ubiquitin-protein ligase RBX1, P62877, sequence (P62877 whole entry): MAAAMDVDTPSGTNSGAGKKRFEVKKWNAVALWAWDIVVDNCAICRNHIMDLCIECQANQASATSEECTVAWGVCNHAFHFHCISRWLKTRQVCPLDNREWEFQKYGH

E3 ubiquitin-protein ligase RBX1, P62877
listed as a hit: yes
